Data taken from publication PMC11006913.
Numbering of substitutions follows the chain as printed.

Columns and labels:
Assay in all cases: PBM; 200 nM protein, PBS
Conditions in all cases: dsDNA, one strand shown
SHOX [1] = target: SHOX (Homo sapiens, UniProt O15266 103-189)
VENTX [2] = target: T1, VENTX (Homo sapiens, UniProt O95231 78-163, R121Q)
T1 sequence: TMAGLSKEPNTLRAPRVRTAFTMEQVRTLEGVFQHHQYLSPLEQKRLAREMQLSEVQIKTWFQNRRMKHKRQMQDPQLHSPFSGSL

VENTX [3] = target: T2, VENTX (Homo sapiens, UniProt O95231 78-163)
T2 sequence: T1 sequence with Q44R

PAX4 [4] = target: T3, PAX4 (Homo sapiens, UniProt O43316 9-242, R200K)
T3 sequence: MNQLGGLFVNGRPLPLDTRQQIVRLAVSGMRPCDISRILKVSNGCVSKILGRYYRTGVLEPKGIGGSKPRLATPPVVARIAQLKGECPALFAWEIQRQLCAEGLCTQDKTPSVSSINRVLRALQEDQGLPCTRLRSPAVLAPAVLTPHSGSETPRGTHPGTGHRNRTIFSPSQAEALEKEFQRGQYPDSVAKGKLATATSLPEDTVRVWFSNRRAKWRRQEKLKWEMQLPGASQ

VENTX [5] = target: T4, VENTX (Homo sapiens, UniProt O95231 78-163, Y115F)
T4 sequence: T1 sequence with Y38F, Q44R

PAX4 [6] = target: T5, PAX4 (Homo sapiens, UniProt O43316 9-242)
T5 sequence: T3 sequence with K192R

HESX1 [7] = target: HESX1 (Homo sapiens, UniProt Q9UBX0 95-180)
MSX2 [8] = target: MSX2 (Homo sapiens, UniProt P35548 130-214, R199I)
PAX4 [9] = target: T6, PAX4 (Homo sapiens, UniProt O43316 9-242, R200Q)
T6 sequence: T3 sequence with K192Q

SHOX [10] = target: SHOX (Homo sapiens, UniProt O15266 103-189, R173C)
PAX4 [11] = target: T7, PAX4 (Homo sapiens, UniProt O43316 9-242, F177V)
T7 sequence: T3 sequence with F169V, K192R

MSX2 [12] = target: MSX2 (Homo sapiens, UniProt P35548 130-214)
PAX4 [13] = target: T8, PAX4 (Homo sapiens, UniProt O43316 9-242, F177Y)
T8 sequence: T3 sequence with F169Y, K192R

VAX1 [14] = target: VAX1 (Homo sapiens, UniProt Q5SQQ9 86-172)
HESX1 [15] = target: HESX1 (Homo sapiens, UniProt Q9UBX0 95-180, P111T)
MSX2 [16] = target: MSX2 (Homo sapiens, UniProt P35548 130-214, F161Y)
HESX1 [17] = target: HESX1 (Homo sapiens, UniProt Q9UBX0 95-180, F115L)
VAX1 [18] = target: VAX1 (Homo sapiens, UniProt Q5SQQ9 86-172, T142I)
PAX4 [19] = target: T9, PAX4 (Homo sapiens, UniProt O43316 9-242, R227W)
T9 sequence: T3 sequence with K192R, R219W

VAX1 [20] = target: VAX1 (Homo sapiens, UniProt Q5SQQ9 86-172, K157R)
Chain of VAX1 (Homo sapiens, UniProt Q5SQQ9 86-172, K157R) (Q5SQQ9 86-172 K157R): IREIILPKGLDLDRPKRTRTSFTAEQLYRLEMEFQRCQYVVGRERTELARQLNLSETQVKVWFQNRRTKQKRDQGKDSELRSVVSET

Chain of SHOX (Homo sapiens, UniProt O15266 103-189) (O15266 103-189): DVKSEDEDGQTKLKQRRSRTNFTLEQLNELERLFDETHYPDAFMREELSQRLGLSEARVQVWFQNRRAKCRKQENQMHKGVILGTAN
Chain of HESX1 (Homo sapiens, UniProt Q9UBX0 95-180, P111T) (Q9UBX0 95-180 P111T): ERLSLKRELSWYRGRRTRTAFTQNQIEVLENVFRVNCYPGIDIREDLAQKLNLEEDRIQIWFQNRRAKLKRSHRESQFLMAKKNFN
Chain of SHOX (Homo sapiens, UniProt O15266 103-189, R173C) (O15266 103-189 R173C): as the sequence (O15266 103-189) above, with R71C counted along it
Chain of MSX2 (Homo sapiens, UniProt P35548 130-214) (P35548 130-214): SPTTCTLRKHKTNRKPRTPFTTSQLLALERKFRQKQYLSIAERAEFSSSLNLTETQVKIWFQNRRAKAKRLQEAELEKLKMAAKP
Chain of MSX2 (Homo sapiens, UniProt P35548 130-214, R199I) (P35548 130-214 R199I): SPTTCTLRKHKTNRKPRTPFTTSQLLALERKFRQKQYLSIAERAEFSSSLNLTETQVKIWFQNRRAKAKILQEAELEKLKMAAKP
Chain of VAX1 (Homo sapiens, UniProt Q5SQQ9 86-172, T142I) (Q5SQQ9 86-172 T142I): as the sequence (Q5SQQ9 86-172 K157R) above, with T57I, R72K counted along it
Chain of HESX1 (Homo sapiens, UniProt Q9UBX0 95-180, F115L) (Q9UBX0 95-180 F115L): as the sequence (Q9UBX0 95-180 P111T) above, with T17P, F21L counted along it
Chain of MSX2 (Homo sapiens, UniProt P35548 130-214, F161Y) (P35548 130-214 F161Y): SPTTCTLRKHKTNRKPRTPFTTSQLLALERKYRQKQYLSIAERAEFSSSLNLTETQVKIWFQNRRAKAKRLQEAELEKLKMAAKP
Chain of HESX1 (Homo sapiens, UniProt Q9UBX0 95-180) (Q9UBX0 95-180): as the sequence (Q9UBX0 95-180 P111T) above, with T17P counted along it
Chain of VAX1 (Homo sapiens, UniProt Q5SQQ9 86-172) (Q5SQQ9 86-172): as the sequence (Q5SQQ9 86-172 K157R) above, with R72K counted along it

Sequence	binding signal (SHOX [1])	binding signal (VENTX [2])	binding signal (VENTX [3])	binding signal (PAX4 [4])	binding signal (VENTX [5])	binding signal (PAX4 [6])	binding signal (HESX1 [7])	binding signal (MSX2 [8])	binding signal (PAX4 [9])	binding signal (SHOX [10])	binding signal (PAX4 [11])	binding signal (MSX2 [12])	binding signal (PAX4 [13])	binding signal (VAX1 [14])	binding signal (HESX1 [15])	binding signal (MSX2 [16])	binding signal (HESX1 [17])	binding signal (VAX1 [18])	binding signal (PAX4 [19])	binding signal (VAX1 [20])
GGTAATTA	12.7 upbm affinity estimate (log intensity, higher = more binding, comparable within an allelic series)	12.6 upbm affinity estimate (log intensity, higher = more binding, comparable within an allelic series)	13.2 upbm affinity estimate (log intensity, higher = more binding, comparable within an allelic series)	12 upbm affinity estimate (log intensity, higher = more binding, comparable within an allelic series)	12.6 upbm affinity estimate (log intensity, higher = more binding, comparable within an allelic series)	12.5 upbm affinity estimate (log intensity, higher = more binding, comparable within an allelic series)	13.2 upbm affinity estimate (log intensity, higher = more binding, comparable within an allelic series)	13.3 upbm affinity estimate (log intensity, higher = more binding, comparable within an allelic series)	12.4 upbm affinity estimate (log intensity, higher = more binding, comparable within an allelic series)	10 upbm affinity estimate (log intensity, higher = more binding, comparable within an allelic series)	10.7 upbm affinity estimate (log intensity, higher = more binding, comparable within an allelic series)	14.2 upbm affinity estimate (log intensity, higher = more binding, comparable within an allelic series)	11.1 upbm affinity estimate (log intensity, higher = more binding, comparable within an allelic series)	14.1 upbm affinity estimate (log intensity, higher = more binding, comparable within an allelic series)	11.7 upbm affinity estimate (log intensity, higher = more binding, comparable within an allelic series)	13.8 upbm affinity estimate (log intensity, higher = more binding, comparable within an allelic series)	8.04 upbm affinity estimate (log intensity, higher = more binding, comparable within an allelic series)	14.1 upbm affinity estimate (log intensity, higher = more binding, comparable within an allelic series)	11.1 upbm affinity estimate (log intensity, higher = more binding, comparable within an allelic series)	14.2 upbm affinity estimate (log intensity, higher = more binding, comparable within an allelic series)
GCTAATTA	13.5 upbm affinity estimate (log intensity, higher = more binding, comparable within an allelic series)	13 upbm affinity estimate (log intensity, higher = more binding, comparable within an allelic series)	13.5 upbm affinity estimate (log intensity, higher = more binding, comparable within an allelic series)	12.3 upbm affinity estimate (log intensity, higher = more binding, comparable within an allelic series)	12.8 upbm affinity estimate (log intensity, higher = more binding, comparable within an allelic series)	12.9 upbm affinity estimate (log intensity, higher = more binding, comparable within an allelic series)	13.6 upbm affinity estimate (log intensity, higher = more binding, comparable within an allelic series)	13.5 upbm affinity estimate (log intensity, higher = more binding, comparable within an allelic series)	12.9 upbm affinity estimate (log intensity, higher = more binding, comparable within an allelic series)	10.9 upbm affinity estimate (log intensity, higher = more binding, comparable within an allelic series)	10.9 upbm affinity estimate (log intensity, higher = more binding, comparable within an allelic series)	14.3 upbm affinity estimate (log intensity, higher = more binding, comparable within an allelic series)	11.4 upbm affinity estimate (log intensity, higher = more binding, comparable within an allelic series)	14 upbm affinity estimate (log intensity, higher = more binding, comparable within an allelic series)	12.4 upbm affinity estimate (log intensity, higher = more binding, comparable within an allelic series)	13.8 upbm affinity estimate (log intensity, higher = more binding, comparable within an allelic series)	8.29 upbm affinity estimate (log intensity, higher = more binding, comparable within an allelic series)	14.1 upbm affinity estimate (log intensity, higher = more binding, comparable within an allelic series)	11.4 upbm affinity estimate (log intensity, higher = more binding, comparable within an allelic series)	14.2 upbm affinity estimate (log intensity, higher = more binding, comparable within an allelic series)
CGTAATTA	12.4 upbm affinity estimate (log intensity, higher = more binding, comparable within an allelic series)	12.2 upbm affinity estimate (log intensity, higher = more binding, comparable within an allelic series)	12.7 upbm affinity estimate (log intensity, higher = more binding, comparable within an allelic series)	11.9 upbm affinity estimate (log intensity, higher = more binding, comparable within an allelic series)	12.3 upbm affinity estimate (log intensity, higher = more binding, comparable within an allelic series)	12.4 upbm affinity estimate (log intensity, higher = more binding, comparable within an allelic series)	12.6 upbm affinity estimate (log intensity, higher = more binding, comparable within an allelic series)	12.9 upbm affinity estimate (log intensity, higher = more binding, comparable within an allelic series)	12.3 upbm affinity estimate (log intensity, higher = more binding, comparable within an allelic series)	9.89 upbm affinity estimate (log intensity, higher = more binding, comparable within an allelic series)	10.7 upbm affinity estimate (log intensity, higher = more binding, comparable within an allelic series)	14 upbm affinity estimate (log intensity, higher = more binding, comparable within an allelic series)	11.1 upbm affinity estimate (log intensity, higher = more binding, comparable within an allelic series)	13.6 upbm affinity estimate (log intensity, higher = more binding, comparable within an allelic series)	11.1 upbm affinity estimate (log intensity, higher = more binding, comparable within an allelic series)	13.6 upbm affinity estimate (log intensity, higher = more binding, comparable within an allelic series)	7.77 upbm affinity estimate (log intensity, higher = more binding, comparable within an allelic series)	13.6 upbm affinity estimate (log intensity, higher = more binding, comparable within an allelic series)	11.1 upbm affinity estimate (log intensity, higher = more binding, comparable within an allelic series)	13.7 upbm affinity estimate (log intensity, higher = more binding, comparable within an allelic series)
ATAATTAC	12 upbm affinity estimate (log intensity, higher = more binding, comparable within an allelic series)	12.1 upbm affinity estimate (log intensity, higher = more binding, comparable within an allelic series)	12.5 upbm affinity estimate (log intensity, higher = more binding, comparable within an allelic series)	11.8 upbm affinity estimate (log intensity, higher = more binding, comparable within an allelic series)	12 upbm affinity estimate (log intensity, higher = more binding, comparable within an allelic series)	12.3 upbm affinity estimate (log intensity, higher = more binding, comparable within an allelic series)	12.6 upbm affinity estimate (log intensity, higher = more binding, comparable within an allelic series)	13.1 upbm affinity estimate (log intensity, higher = more binding, comparable within an allelic series)	12.3 upbm affinity estimate (log intensity, higher = more binding, comparable within an allelic series)	9.76 upbm affinity estimate (log intensity, higher = more binding, comparable within an allelic series)	10.8 upbm affinity estimate (log intensity, higher = more binding, comparable within an allelic series)	14 upbm affinity estimate (log intensity, higher = more binding, comparable within an allelic series)	11.2 upbm affinity estimate (log intensity, higher = more binding, comparable within an allelic series)	13.4 upbm affinity estimate (log intensity, higher = more binding, comparable within an allelic series)	11.1 upbm affinity estimate (log intensity, higher = more binding, comparable within an allelic series)	13.7 upbm affinity estimate (log intensity, higher = more binding, comparable within an allelic series)	7.97 upbm affinity estimate (log intensity, higher = more binding, comparable within an allelic series)	13.4 upbm affinity estimate (log intensity, higher = more binding, comparable within an allelic series)	11.2 upbm affinity estimate (log intensity, higher = more binding, comparable within an allelic series)	13.5 upbm affinity estimate (log intensity, higher = more binding, comparable within an allelic series)
